# Experimental data as given in PubChem BioAssay.
# System: PRMT1 (protein arginine N-methyltransferase 1)
# Test: PRMT1 binders on small-molecule microarrays, primary screen, biochemical, small-molecule microarray, 635 nm fluorescence (AID 1088);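 note: binding of Prmt1 protein to compounds spotted on small-molecule microarray slides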
# Conditions: small-molecule microarray binding, higher = more signal
row,SMILES,composite z-score
1,COCCOC(=O)N1C(=O)[C@@]2(c3cc(C#CCNC(N)=O)ccc31)[C@H](c1ccc(OCCO)cc1)N1[C@H](c3ccccc3)[C@H](c3ccccc3)OC(=O)[C@H]1[C@@H]2C(=O)N1CCCCCCC1,0.844
2,CN(C)c1ccc(C(O)C2C=CC3C(=O)NC(=O)C3N2Nc2ccc(Cl)cc2Cl)cc1 (configuration not stated),0.546
3,COCCOC(=O)N1C(=O)[C@@]2(c3cc(C#CCC(C(=O)OC)C(=O)OC)ccc31)[C@H](C(=O)N1CCN(c3ncccn3)CC1)[C@H]1C(=O)O[C@H](c3ccccc3)[C@H](c3ccccc3)N1[C@@H]2c1ccc(O)cc1,1.54
4,COCCOC(=O)N1C(=O)[C@@]2(c3ccccc31)[C@H](C(=O)N1CCc3cc(OC)c(OC)cc3C1)[C@H]1C(=O)O[C@H](c3ccccc3)[C@H](c3ccccc3)N1[C@@H]2c1ccccc1OCCO,1.48
5,CC(C)=C1C(=O)C(c2ccccc2)=C2CN3C(=O)N(CCc4ccccc4)C(=O)[C@]3(Cc3ccccc3)[C@H]21,-0.632
6,CO[C@H]1COC(=O)CC=C[C@H](C)COC(=O)[C@@H](OCc2ccccc2)C=C[C@@H]1C,1.52
7,[N-]=[N+]=NCc1ccccc1C[C@@]1(C(=O)N2CCOCC2)N=C(c2ccc(OCCCO)cc2)O[C@@H]1c1ccccc1N=[N+]=[N-],1.56
